# Data as given in ChEMBL document CHEMBL3988442, “University of Dundee, Small-Polar-MMV Screening Library” (2021).
# Screen size: about 66,000 compounds; about 960 (1.5%) showed an effect of 50% or more. The entries come from a sample that favours strong results as a whole.
# Tested on: Trypanosoma brucei
# Assay: Trypanosoma brucei 72 hour study
# Assay type: functional, organism-based
# Parameters: scale not given: in the data most compounds retested in dose-response had high values
compound,measurement,setting,value
CC(=O)N1CCO[C@@H]2CN(Cc3ccccc3F)C[C@@H]2C1.O=C(O)C(F)(F)F,Percent Effect,"30.3 µM, […]",-73.74%
O=C1OCCN1CC(=O)N1C[C@H]2CC[C@@H]1CN(Cc1cscn1)C2,Percent Effect,"30 µM, 30.03 µM",-38.65%
CNc1ccc(C(=O)N(C)Cc2ccc3ccccc3n2)cn1,Percent Effect,"30.3 µM, […]",5.672%
COc1ncccc1C(=O)N1CCC2(CC1)CC(OC)CO2.O=C(O)C(F)(F)F (centres undefined),Percent Effect,"30.3 µM, […]",-51.01%
COc1ncccc1C(=O)N1CC[C@]2(C[C@@H](Oc3cccnc3)CO2)C1.O=C(O)C(F)(F)F.O=C(O)C(F)(F)F,Percent Effect,"30 µM, 30.03 µM",55.04%
Cn1ccnc1C(=O)N1CCC2(CC1)CC(Oc1cccnc1)CO2.O=C(O)C(F)(F)F (centres undefined),Percent Effect,"30 µM, 30.03 µM",24.28%
Cn1ccc(C(=O)NC2CCC23CCN(CC2CCOCC2)CC3)c1.O=C(O)C(F)(F)F (centres undefined),Percent Effect,"30 µM, 30.03 µM",-17.43%
COCCN1CCCn2c(nc(CNS(C)(=O)=O)cc2=O)C1.O=C(O)C(F)(F)F,Percent Effect,"30.3 µM, […]",5.593%
CC(=O)N1N=C(c2ccccc2)OC1C(=O)NCCc1ccc(Cl)cc1 (centres undefined),Percent Effect,"30.3 µM, […]",-41.87%
same,Percent Effect,"10 mM, 10 mM as filed; unlikely as a test dose",-29.49%
CC(=O)N1N=C(c2ccccc2)OC1C(=O)NCCc1ccc(O)cc1 (centres undefined),Percent Effect,"30.3 µM, […]",-23.74%
same,Percent Effect,"10 mM, 10 mM as filed; unlikely as a test dose",-98.13%
CC(=O)N1N=C(c2ccccc2)OC1C(=O)NCCc1ccc(C)cc1 (centres undefined),Percent Effect,"30.3 µM, […]",99.94%
same,Percent Effect,"10 mM, 10 mM as filed; unlikely as a test dose",-45.21%
O=C(Cc1cccc(F)c1)N1CCn2cc(Cn3cccn3)nc2C1.O=C(O)C(F)(F)F,Percent Effect,"30.3 µM, […]",-215.4%
CC(C)c1n[nH]c(C2CN(C(=O)c3ccnc(C4CC4)n3)CCO2)n1 (centres undefined),Percent Effect,10 µM,-44.45%
Cc1nc2c(cc1C(=O)O)CCN(Cc1ccsc1)CC2.O=C(O)C(F)(F)F.O=C(O)C(F)(F)F,Percent Effect,"30.3 µM, […]",-6.304%
Cc1ncc(CN2CCOC(c3ccc(-c4ccccc4F)cn3)C2)s1 (centres undefined),Percent Effect,"30.3 µM, […]",93.67%
Cc1ncc(CN2CCOC(c3ccc(-c4cc[nH]n4)cn3)C2)s1 (centres undefined),Percent Effect,"30.3 µM, […]",-10.46%
Cc1ncc(CN2CCOC(c3ccc(-c4cnn(C)c4)cn3)C2)s1 (centres undefined),Percent Effect,"30.3 µM, […]",-5.677%
O=C(NC[C@]12COC[C@H]1CN(Cc1nccs1)C2)c1ccsc1.O=C(O)C(F)(F)F,Percent Effect,"30 µM, 30.03 µM",-41.51%
CN(C)CCN1CCN(Cc2cccc(C#N)c2)Cc2cccnc21.O=C(O)C(F)(F)F.O=C(O)C(F)(F)F.O=C(O)C(F)(F)F,Percent Effect,"30.3 µM, […]",-65.33%
CN1C(=O)[C@H]2CC[C@@H]1CN(S(=O)(=O)c1ccc(Cl)cc1Cl)C2,Percent Effect,"30 µM, 30.03 µM",13.71%
Cn1cc(C2CCCN2Cc2csc(C(C)(C)C)n2)cn1 (centres undefined),Percent Effect,"30 µM, 30.03 µM",87.76%
CC(C)c1nc(CN2CCCC2c2cnn(C)c2)cs1 (centres undefined),Percent Effect,10 µM,-7.544%
Cn1cc(C2CCCN2Cc2csc(-c3ccccc3)n2)cn1 (centres undefined),Percent Effect,10 µM,-15.89%
COCCn1c(=O)n(C)c(=O)c2ccc(C3CCN(C(C)=O)CC3)nc21,Percent Effect,"30.3 µM, […]",24.28%
Cl.OC[C@H]1CC[C@]2(CC1)CN(Cc1ccsc1)Cc1ccccc1O2,Percent Effect,"30.3 µM, […]",39.16%
CC(C)c1nccc(CN2CCCC(O)(CN3CCCC3)C2)n1 (centres undefined),Percent Effect,"30 µM, 30.03 µM",17.13%
CC(C)c1nccc(CN2CCC(O)(CN3CCCCC3)C2)n1 (centres undefined),Percent Effect,"30 µM, 30.03 µM",67.93%
CC(C)c1nccc(CN2CCCC(O)(CN(C)C)C2)n1 (centres undefined),Percent Effect,"30 µM, 30.03 µM",-2.317%
CCCSc1ncc(CN(C)CCN2CCCCC2)cn1.O=C(O)CC(O)(CC(=O)O)C(=O)O,Percent Effect,"30.3 µM, […]",2.471%
Cc1cccc(Nc2cc(C3CCCN(CC(N)=O)C3)ccn2)n1.O=CO.O=CO (centres undefined),Percent Effect,"30.3 µM, […]",-0.9423%
CCOc1ccccc1N1CCN(CC2(O)CCCNC2)CC1 (centres undefined),Percent Effect,"30 µM, 30.03 µM",-24.1%
Cc1ccccc1N1CCCN(CC2(O)CCCNC2)CC1 (centres undefined),Percent Effect,"30 µM, 30.03 µM",24.63%
Cc1ccc(C)c(N2CCN(CC3(O)CCNC3)CC2)c1 (centres undefined),Percent Effect,"30 µM, 30.03 µM",106.8%
Cn1cccc1C(=O)N1CCC2(CC1)CN(c1ccsc1)C(=O)CO2,Percent Effect,"30.3 µM, […]",-133.6%
COc1ccc(CN2CCO[C@H]3[C@H](OCCN4CCCC4)CC[C@@H]32)cc1.O=C(O)C(F)(F)F.O=C(O)C(F)(F)F,Percent Effect,"30.3 µM, […]",-2.76%
COc1ccccc1CN1CCc2c(nc(-c3ccccn3)[nH]c2=O)C1,Percent Effect,"30.3 µM, […]",100.6%
Cn1cccc1CN1CCc2c(nc(-c3ccccn3)[nH]c2=O)C1,Percent Effect,"30.3 µM, […]",100.6%
COc1ccc(CN2CCc3c(nc(-c4ccccn4)[nH]c3=O)C2)cc1,Percent Effect,"30.3 µM, […]",100.8%
Cn1cc(CN2CCc3c(nc(-c4ccccn4)[nH]c3=O)C2)cn1,Percent Effect,"30 µM, 30.03 µM",19.69%
Cc1ncc(CN2CCc3c(nc(-c4ccccn4)[nH]c3=O)C2)n1C,Percent Effect,"30.3 µM, […]",9.769%
O=c1[nH]c(-c2ccccn2)nc2c1CCN(S(=O)(=O)N1CCCC1)C2,Percent Effect,"30.3 µM, […]",16.13%
CCn1ncc(CN2CCc3c(nc(-c4cccnc4)[nH]c3=O)C2)c1C,Percent Effect,"30 µM, 30.03 µM",24.52%
O=c1[nH]c(-c2ccccn2)nc2c1CCN(Cc1cccc(O)c1)C2,Percent Effect,"30.3 µM, […]",-1.061%
Cc1nn(C)cc1CN1CCc2c(nc(-c3ccccn3)[nH]c2=O)C1,Percent Effect,"30.3 µM, […]",3.808%
CCN(CC)CC1CN(CCc2ccccc2)Cc2nccn2C1.O=C(O)C(F)(F)F.O=C(O)C(F)(F)F (centres undefined),Percent Effect,"30 µM, 30.03 µM",-28.98%
CC(C)c1nn(C)c(N(C)C)c1CNCCC(=O)NC1CCCCC1,Percent Effect,"30.3 µM, […]",-9.322%
